Assay outcomes as filed in PubChem BioAssay.
HEK293 tox: Cytotoxic Profiling in HEK 293 Cell Line of Diverse Libraries Using Quantitative High-Throughput Screening | HEK 293 viability, ATP luminescence (CellTiter-Glo), 48-72 h | Potency, µM (top dose mostly 115 µM), inactives show top-dose activity change, negative = cytotoxicity, actives largely listed as inhibitors | hit rate 6.6% among 94,000 | AID 1345083, 2018; note: nearly all actives have a fitted effect of over 60% in size
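Read-out: CellTiter-Glo ATP luminescence. Cells: HEK 293, 250 cells/well. Exposure: 48 or 72 hr, 37 degree Celsius.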
hNpr1 antagonist: Natriuretic polypeptide receptor (hNpr1) antagonism - Primary qHTS; AID 1347048, 2019; Atrial natriuretic peptide receptor 1 (Homo sapiens), P16066; hit rate 1.6% among 76,000; HEK293 hNpr1 GloSensor cGMP, ANP-stimulated luminescence; Potency, µM (series often up to 46.3 µM), for the others: at the highest dose activity change, negative = inhibition, hits mostly inhibitors; calls by dose curve; note: nearly all actives have a fitted effect of over 60% in size
Target sequence (P16066 whole entry, looked up): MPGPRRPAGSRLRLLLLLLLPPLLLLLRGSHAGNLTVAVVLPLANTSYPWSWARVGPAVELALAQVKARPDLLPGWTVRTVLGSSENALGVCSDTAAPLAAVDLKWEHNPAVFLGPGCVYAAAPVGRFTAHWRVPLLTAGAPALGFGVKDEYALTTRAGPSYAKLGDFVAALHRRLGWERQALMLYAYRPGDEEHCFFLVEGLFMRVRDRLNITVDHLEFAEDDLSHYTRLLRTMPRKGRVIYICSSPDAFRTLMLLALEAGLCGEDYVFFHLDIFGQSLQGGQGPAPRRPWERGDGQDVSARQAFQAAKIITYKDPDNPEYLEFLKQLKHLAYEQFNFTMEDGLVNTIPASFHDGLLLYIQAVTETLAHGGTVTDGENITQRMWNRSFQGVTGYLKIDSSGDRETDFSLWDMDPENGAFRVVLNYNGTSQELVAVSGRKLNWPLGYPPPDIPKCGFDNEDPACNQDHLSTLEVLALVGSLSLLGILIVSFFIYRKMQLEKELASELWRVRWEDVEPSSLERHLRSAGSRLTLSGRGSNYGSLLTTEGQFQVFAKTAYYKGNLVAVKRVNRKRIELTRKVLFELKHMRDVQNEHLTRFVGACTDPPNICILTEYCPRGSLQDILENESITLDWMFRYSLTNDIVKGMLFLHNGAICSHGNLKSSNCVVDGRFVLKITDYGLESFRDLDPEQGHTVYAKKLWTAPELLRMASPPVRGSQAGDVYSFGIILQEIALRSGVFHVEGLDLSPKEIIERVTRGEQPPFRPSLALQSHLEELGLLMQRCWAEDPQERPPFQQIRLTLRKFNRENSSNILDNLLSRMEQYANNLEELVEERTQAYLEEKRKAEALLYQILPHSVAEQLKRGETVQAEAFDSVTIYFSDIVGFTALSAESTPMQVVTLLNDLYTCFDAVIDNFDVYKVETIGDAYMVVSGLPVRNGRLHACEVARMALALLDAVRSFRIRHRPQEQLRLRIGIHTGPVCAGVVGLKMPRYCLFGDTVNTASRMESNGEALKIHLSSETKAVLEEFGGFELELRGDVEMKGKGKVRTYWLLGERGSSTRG
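Compound pre-incubated 30 min at room temperature on GloSensor-loaded HEK293 cells stably carrying hNpr1 and the pGS-40F cGMP biosensor. Stimulation uses hNppA at 0.1 nM final; luminescence is taken at baseline and 20 min post-agonist.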
3T3 cytotox: Cytotoxic Profiling in NIH 3T3 Cell Line of Diverse Libraries Using Quantitative High-Throughput Screening | NIH 3T3 viability, CellTiter-Glo ATP luminescence, 48-72 h | Potency, µM (top dose mostly 96.7 µM), for inactives: at the top dose activity change, negative = cytotoxicity, most hits filed as inhibitors | hit rate 4.3% among 94,000 | AID 1345082, 2018; note: nearly all actives have a fitted effect of over 55% in size
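ATP-dependent luminescence (CellTiter-Glo) served as the viability signal for NIH 3T3 cells treated with compound for 48 or 72 hr at 37 °C.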
Luciferase inh: Firefly luciferase inhibition profiling of diverse chemical library using quantitative high-throughput screening; hit rate 2.5% among 76,000; purified P. pyralis luciferase, luminescence, biochemical; Luciferin 4-monooxygenase (Photinus pyralis), P08659; Potency, µM (doses to about 115 µM), usual class: inhibitors; note: nearly all actives have a fitted effect of over 65% in size
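Purified 10nM P. pyralis luciferase with 10uM D-luciferin and 10uM ATP in 50mM Tris acetate pH 7.5, 10mM Mg acetate, 0.01% Tween-20, 0.05% BSA. qHTS titration; luminescence read by CCD imager.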
Active calls of the source: *; [ ] = dose if it differs, or a comment. This is a sample that favours compounds with a hit; in the whole collection about 11% have one here. Unless noted, calls come from the whole dose curve; as a rule, active = well fitted curve in the direction sought with a large enough effect; inconclusive = small, poorly fitted or top-dose-only effect, or another doubt; inactive = no such curve, though single readings can be large; an effect the other way counts as inactive or inconclusive. % is set by controls: 0 for no effect and ±100 for the full control effect; potency is the fitted concentration of half-maximal effect.

What do the screens show for `Cc1ccc(CN2CCN(c3nc(C)ccc3C#N)CC2CCO)cc1` (centres undefined)?
HEK293 tox: inconclusive; hNpr1 antagonist: -3.1%; 3T3 cytotox: -26.3%; Luciferase inh: inactive

How did O=C(c1cc(-c2ccc(F)cc2)n[nH]1)N1CCC(OCC2CC2)C1 (centres undefined) do in these assays?
HEK293 tox: -23.2%; hNpr1 antagonist: -1.5%; 3T3 cytotox: -21.9%; Luciferase inh: inconclusive

Results for O=C1N(Cc2ccc(F)c(F)c2)CCCC12CCN(c1nc3ccccc3o1)C2 (centres undefined) ?
HEK293 tox: inconclusive; hNpr1 antagonist: -13.3%; 3T3 cytotox: 39.8µM*; Luciferase inh: 39.8µM*

How did CC(C)N1CCC(OCCCNC(=O)CN2CCCc3nc(C4CC4)ncc3C2=O)CC1 do in these assays?
HEK293 tox: -5.4%; hNpr1 antagonist: -1.0%; 3T3 cytotox: inactive; Luciferase inh: inactive

Results for COc1ccc(Cl)cc1-c1ccc2c(c1)C(=O)N1CCN(C(=O)CN)C[C@H]1C(=O)N2 ?
HEK293 tox: inconclusive; hNpr1 antagonist: 2.8%[70.6 µM]; 3T3 cytotox: 100µM*; Luciferase inh: inactive

What do the screens show for `Cc1cc(C)c(CNC(=O)c2nc(-c3cccc(F)c3)cc3c2ccn3C(C)C)c(=O)[nH]1`?
HEK293 tox: 31.6µM*; hNpr1 antagonist: -7.4%[70.6 µM]; 3T3 cytotox: inconclusive; Luciferase inh: inactive

How did O=C([C@@H]1C[C@H](F)CN1S(=O)(=O)c1cc(F)ccc1F)N1CCCCC1 do in these assays?
HEK293 tox: -10.2%; hNpr1 antagonist: 1.9%; 3T3 cytotox: -16.3%; Luciferase inh: inactive

What do the screens show for `CCOC(=O)C1(Cc2ccccc2C)CCCN(Cc2cn(CC(N)=O)c3ccccc23)C1` (centres undefined)?
HEK293 tox: inconclusive; hNpr1 antagonist: -0.7%; 3T3 cytotox: inconclusive; Luciferase inh: inactive

What do the screens show for `O=C(c1ccccc1)N1CCn2c(nn(-c3ccc(F)cc3)c2=O)C1`?
HEK293 tox: 100µM*; hNpr1 antagonist: 2.4%[70.6 µM]; 3T3 cytotox: -18.6%[138 µM]; Luciferase inh: inactive

What do the screens show for `COc1ccccc1N1CCCc2ncc(C(=O)N3CCC[C@@H]3c3ccc(F)cc3)cc21`?
HEK293 tox: inconclusive; hNpr1 antagonist: -16.2%[70.6 µM]; 3T3 cytotox: 89.1µM*; Luciferase inh: inactive

What do the screens show for `O=C1NC(=NC2CCCC2)C2(CCN(CC3CC3)CC2)N1c1cc(F)cc(F)c1`?
HEK293 tox: 1.7%; 3T3 cytotox: 31.6µM*

How did O=C(c1ccccc1Cl)N1CCc2nc(-c3ccc(Cl)cc3)nc(-c3ccccc3)c2C1 do in these assays?
HEK293 tox: 25.1µM*; hNpr1 antagonist: -2.1%; 3T3 cytotox: inconclusive; Luciferase inh: inconclusive

Results for O=C(Cc1ccccc1)NCc1ccnc2[nH]ccc12 ?
HEK293 tox: -2.6%[172 µM]; hNpr1 antagonist: -14.9%[70.6 µM]; 3T3 cytotox: -5.5%[138 µM]; Luciferase inh: 35.5µM*

How did Cc1ccc(NC(=O)Cn2c(-c3ccc(Cl)cc3)nc(C)c(CCO)c2=O)cc1 do in these assays?
HEK293 tox: 31.6µM*; hNpr1 antagonist: -2.5%; 3T3 cytotox: inconclusive; Luciferase inh: inactive

What do the screens show for `O=C1CCN(S(=O)(=O)c2ccccc2)CCCN(Cc2ccc(C(F)(F)F)cc2)CCN1`?
HEK293 tox: inconclusive; hNpr1 antagonist: -22.8%; 3T3 cytotox: inconclusive; Luciferase inh: inactive

How did Cn1ncc2c(C(=O)N3CCOCC3)cc(-c3ccccc3C(F)(F)F)nc21 do in these assays?
HEK293 tox: 1.5%; 3T3 cytotox: -18.9%

Results for CC(=O)N1CCN(C(=O)c2ccc3nnc(-c4ccc(F)cc4)n3c2)CC1 ?
HEK293 tox: 5.0%; 3T3 cytotox: -3.2%

What do the screens show for `COCc1ncc(CN2CC[C@@H](c3ccc4ccccc4c3)[C@H](O)C2)cn1`?
HEK293 tox: -16.1%; hNpr1 antagonist: -0.9%; 3T3 cytotox: -27.5%; Luciferase inh: inactive

What do the screens show for `Cn1nccc1-c1cc2c(cn1)CN(Cc1ccncc1)CCN2`?
HEK293 tox: inconclusive; hNpr1 antagonist: -5.1%[70.6 µM]; 3T3 cytotox: -39.0%[138 µM]; Luciferase inh: inactive

What do the screens show for `Cc1cc(C)cc(-c2ccc(CN3CCCC(NC(=O)c4ccc(F)cc4)C3)cc2)c1` (centres undefined)?
HEK293 tox: -27.5%; 3T3 cytotox: -20.4%

Results for CCn1cc(S(=O)(=O)N2CCC(F)(c3nc(-c4ccncc4)no3)CC2)cn1 ?
HEK293 tox: 44.7µM*; 3T3 cytotox: inconclusive

What do the screens show for `COc1cccc(OC)c1CN1CC(O)CN(C(=O)OCC(C)C)CC1=O` (centres undefined)?
HEK293 tox: inconclusive; 3T3 cytotox: -18.6%

How did O=C(C1CCCC1)N1CC2(CCN(Cc3ccccn3)CC2)Cc2ccccc21 do in these assays?
HEK293 tox: 100µM*; 3T3 cytotox: inconclusive

Results for O=C(c1ccncc1)N1CC(Oc2ccccc2-c2nc(C3CC3)no2)C1 ?
HEK293 tox: 14.9%; hNpr1 antagonist: 9.3%; 3T3 cytotox: 3.8%; Luciferase inh: inactive

How did O=C(NCc1ccc(F)cc1)N1CC(Oc2ccc(-c3noc(-c4ccccc4)n3)cc2)C1 do in these assays?
HEK293 tox: inconclusive; hNpr1 antagonist: 14.1µM*; 3T3 cytotox: inconclusive; Luciferase inh: inconclusive

Results for CC(C)C[C@@H]1N[C@H](C(=O)NC2CCC2)Cc2cn(CC3CC3)c3cccc1c23 ?
HEK293 tox: 56.2µM*; hNpr1 antagonist: 3.4%[70.6 µM]; 3T3 cytotox: inconclusive; Luciferase inh: inactive

What do the screens show for `O=C(NCc1ccc(F)cc1)c1cc(-c2ccc[nH]2)n[nH]1`?
HEK293 tox: -20.3%; hNpr1 antagonist: inconclusive; 3T3 cytotox: -25.5%; Luciferase inh: inactive

What do the screens show for `Cc1cc(C)cc(-c2ccc(CN3CCCC(NC(=O)Nc4ccc(Cl)cc4)C3)cc2)c1` (centres undefined)?
HEK293 tox: -3.8%; 3T3 cytotox: -13.8%

What do the screens show for `CC1(C(=O)NCC2CCCO2)CCc2cnc(NCc3ccccc3)nc21` (centres undefined)?
HEK293 tox: -25.9%[172 µM]; hNpr1 antagonist: -4.8%[70.6 µM]; 3T3 cytotox: 50.1µM*; Luciferase inh: inactive

How did Cc1ccc(NC(=O)c2ccc3c(c2)N(C)C2CCCCCN2C3=O)cc1 (centres undefined) do in these assays?
HEK293 tox: inconclusive; hNpr1 antagonist: 3.3%; 3T3 cytotox: inconclusive; Luciferase inh: inconclusive

What do the screens show for `Cc1nn(-c2ccccc2)c2c1C(C1CC1)N(CC1CN(C(=O)c3ccc(F)cc3)C1)C2=O` (centres undefined)?
HEK293 tox: 35.5µM*; 3T3 cytotox: inconclusive

What do the screens show for `CC(C)CNc1ccc2c(n1)C(C)(C(=O)NC1CCN(C)CC1)CN(Cc1ccccc1)C2` (centres undefined)?
HEK293 tox: inconclusive; hNpr1 antagonist: 3.5%; 3T3 cytotox: 31.6µM*; Luciferase inh: inactive
